Test results published in ChEMBL document CHEMBL2218924, “A broad activity screen in support of a chemogenomic map for kinase signalling research and drug discovery” (Biochem J, 2013).

Assays:
[1] = molecular target: T1, Serine/threonine-protein kinase D1 (Homo sapiens) (UniProt Q15139); details: at 1 µM
T1 sequence (whole entry): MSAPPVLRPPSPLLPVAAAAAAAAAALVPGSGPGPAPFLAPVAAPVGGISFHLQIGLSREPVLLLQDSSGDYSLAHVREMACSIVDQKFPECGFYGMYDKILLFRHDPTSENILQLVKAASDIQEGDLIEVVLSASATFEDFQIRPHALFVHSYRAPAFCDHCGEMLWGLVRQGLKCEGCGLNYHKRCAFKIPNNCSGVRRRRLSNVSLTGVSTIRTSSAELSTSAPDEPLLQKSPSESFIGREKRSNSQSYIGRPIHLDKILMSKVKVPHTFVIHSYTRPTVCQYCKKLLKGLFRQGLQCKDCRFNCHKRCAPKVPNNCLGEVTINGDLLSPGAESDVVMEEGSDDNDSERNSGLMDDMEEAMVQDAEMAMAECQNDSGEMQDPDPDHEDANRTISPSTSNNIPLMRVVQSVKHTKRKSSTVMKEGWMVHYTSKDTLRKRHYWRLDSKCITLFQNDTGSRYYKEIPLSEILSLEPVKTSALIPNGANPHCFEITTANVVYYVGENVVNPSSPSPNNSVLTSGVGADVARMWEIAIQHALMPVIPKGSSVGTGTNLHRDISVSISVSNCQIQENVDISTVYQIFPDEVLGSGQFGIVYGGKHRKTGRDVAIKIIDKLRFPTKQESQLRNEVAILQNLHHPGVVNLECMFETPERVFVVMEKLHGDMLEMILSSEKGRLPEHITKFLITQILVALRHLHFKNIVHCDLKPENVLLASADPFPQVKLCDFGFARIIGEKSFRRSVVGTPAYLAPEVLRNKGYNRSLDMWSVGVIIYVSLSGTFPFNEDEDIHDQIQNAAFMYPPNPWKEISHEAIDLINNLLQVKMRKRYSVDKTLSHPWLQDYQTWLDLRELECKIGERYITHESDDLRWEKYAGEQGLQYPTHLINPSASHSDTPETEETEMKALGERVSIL

[2] = molecular target: T1, Serine/threonine-protein kinase D1 (Homo sapiens); details: at 10 µM
[3] = molecular target: T2, Serine/threonine-protein kinase D2 (Homo sapiens) (UniProt Q9BZL6); details: at 1 µM
T2 sequence (whole entry): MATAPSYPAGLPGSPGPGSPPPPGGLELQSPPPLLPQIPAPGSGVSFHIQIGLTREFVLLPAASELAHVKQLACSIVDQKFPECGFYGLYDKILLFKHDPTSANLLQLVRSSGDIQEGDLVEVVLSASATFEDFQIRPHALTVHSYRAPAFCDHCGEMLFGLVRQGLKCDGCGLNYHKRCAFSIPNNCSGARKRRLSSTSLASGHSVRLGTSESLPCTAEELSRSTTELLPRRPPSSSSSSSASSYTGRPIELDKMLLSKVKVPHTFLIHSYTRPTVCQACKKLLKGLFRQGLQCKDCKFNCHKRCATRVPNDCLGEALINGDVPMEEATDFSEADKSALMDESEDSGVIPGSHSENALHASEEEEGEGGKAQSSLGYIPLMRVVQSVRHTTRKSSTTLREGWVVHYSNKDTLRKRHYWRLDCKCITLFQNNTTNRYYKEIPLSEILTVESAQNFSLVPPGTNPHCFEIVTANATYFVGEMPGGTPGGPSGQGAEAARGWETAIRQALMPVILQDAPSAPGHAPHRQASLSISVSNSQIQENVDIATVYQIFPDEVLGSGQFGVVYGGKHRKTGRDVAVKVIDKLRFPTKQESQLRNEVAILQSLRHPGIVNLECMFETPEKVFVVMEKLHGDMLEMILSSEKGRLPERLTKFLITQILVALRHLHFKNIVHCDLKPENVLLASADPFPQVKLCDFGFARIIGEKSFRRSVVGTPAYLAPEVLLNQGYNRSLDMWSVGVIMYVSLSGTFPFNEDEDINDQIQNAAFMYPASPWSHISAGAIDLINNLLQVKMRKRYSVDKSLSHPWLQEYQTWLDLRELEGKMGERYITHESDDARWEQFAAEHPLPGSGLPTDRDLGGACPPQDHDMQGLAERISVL

[4] = molecular target: T2, Serine/threonine-protein kinase D2 (Homo sapiens); details: at 10 µM
[5] = molecular target: T3, cGMP-dependent protein kinase 1 (Homo sapiens) (UniProt Q13976); details: at 1 µM
T3 sequence (whole entry): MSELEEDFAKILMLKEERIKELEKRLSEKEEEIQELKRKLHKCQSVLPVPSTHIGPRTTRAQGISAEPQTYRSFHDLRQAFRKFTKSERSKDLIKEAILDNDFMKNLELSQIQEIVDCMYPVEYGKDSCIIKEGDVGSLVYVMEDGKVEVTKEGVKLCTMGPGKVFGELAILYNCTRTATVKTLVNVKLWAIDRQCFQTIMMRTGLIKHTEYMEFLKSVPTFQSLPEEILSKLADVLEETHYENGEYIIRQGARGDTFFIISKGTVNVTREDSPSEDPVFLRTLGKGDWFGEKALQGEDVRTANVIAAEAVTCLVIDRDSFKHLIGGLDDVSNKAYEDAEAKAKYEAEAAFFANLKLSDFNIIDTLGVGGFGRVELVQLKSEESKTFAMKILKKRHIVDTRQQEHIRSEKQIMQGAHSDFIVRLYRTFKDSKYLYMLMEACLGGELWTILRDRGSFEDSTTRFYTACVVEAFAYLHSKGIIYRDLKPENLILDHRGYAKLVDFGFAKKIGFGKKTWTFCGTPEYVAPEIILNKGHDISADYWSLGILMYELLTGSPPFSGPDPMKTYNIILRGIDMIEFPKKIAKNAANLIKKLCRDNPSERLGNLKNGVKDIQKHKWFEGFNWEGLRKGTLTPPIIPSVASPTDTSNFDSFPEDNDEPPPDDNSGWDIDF

[6] = molecular target: T3, cGMP-dependent protein kinase 1 (Homo sapiens); details: at 10 µM
[7] = molecular target: T3, cGMP-dependent protein kinase 1 (Homo sapiens); details: at 1 µM; remark: listed apart in the source
[8] = molecular target: T3, cGMP-dependent protein kinase 1 (Homo sapiens); details: at 10 µM; remark: listed apart in the source
[9] = molecular target: T4, MAP kinase-activated protein kinase 5 (Homo sapiens) (UniProt Q8IW41); details: at 1 µM
T4 sequence (whole entry): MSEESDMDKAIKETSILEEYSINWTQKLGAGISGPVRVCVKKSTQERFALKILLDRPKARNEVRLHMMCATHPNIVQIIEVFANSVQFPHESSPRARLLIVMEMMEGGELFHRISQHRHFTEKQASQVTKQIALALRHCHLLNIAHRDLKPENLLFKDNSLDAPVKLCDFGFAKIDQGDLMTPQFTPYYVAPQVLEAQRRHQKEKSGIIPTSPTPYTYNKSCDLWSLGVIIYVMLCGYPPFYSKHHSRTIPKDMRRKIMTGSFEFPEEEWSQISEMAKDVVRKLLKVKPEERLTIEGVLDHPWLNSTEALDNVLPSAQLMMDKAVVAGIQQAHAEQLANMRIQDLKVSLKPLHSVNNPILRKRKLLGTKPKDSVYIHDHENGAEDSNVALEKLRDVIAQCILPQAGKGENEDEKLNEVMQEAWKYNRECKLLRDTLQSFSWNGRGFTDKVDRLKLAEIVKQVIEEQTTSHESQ

[10] = molecular target: T4, MAP kinase-activated protein kinase 5 (Homo sapiens); details: at 10 µM
[11] = molecular target: Serine/threonine-protein kinase N2 (Homo sapiens) (UniProt Q16513); details: at 1 µM
Chain of Serine/threonine-protein kinase N2 (Homo sapiens) (Q16513 whole entry, looked up): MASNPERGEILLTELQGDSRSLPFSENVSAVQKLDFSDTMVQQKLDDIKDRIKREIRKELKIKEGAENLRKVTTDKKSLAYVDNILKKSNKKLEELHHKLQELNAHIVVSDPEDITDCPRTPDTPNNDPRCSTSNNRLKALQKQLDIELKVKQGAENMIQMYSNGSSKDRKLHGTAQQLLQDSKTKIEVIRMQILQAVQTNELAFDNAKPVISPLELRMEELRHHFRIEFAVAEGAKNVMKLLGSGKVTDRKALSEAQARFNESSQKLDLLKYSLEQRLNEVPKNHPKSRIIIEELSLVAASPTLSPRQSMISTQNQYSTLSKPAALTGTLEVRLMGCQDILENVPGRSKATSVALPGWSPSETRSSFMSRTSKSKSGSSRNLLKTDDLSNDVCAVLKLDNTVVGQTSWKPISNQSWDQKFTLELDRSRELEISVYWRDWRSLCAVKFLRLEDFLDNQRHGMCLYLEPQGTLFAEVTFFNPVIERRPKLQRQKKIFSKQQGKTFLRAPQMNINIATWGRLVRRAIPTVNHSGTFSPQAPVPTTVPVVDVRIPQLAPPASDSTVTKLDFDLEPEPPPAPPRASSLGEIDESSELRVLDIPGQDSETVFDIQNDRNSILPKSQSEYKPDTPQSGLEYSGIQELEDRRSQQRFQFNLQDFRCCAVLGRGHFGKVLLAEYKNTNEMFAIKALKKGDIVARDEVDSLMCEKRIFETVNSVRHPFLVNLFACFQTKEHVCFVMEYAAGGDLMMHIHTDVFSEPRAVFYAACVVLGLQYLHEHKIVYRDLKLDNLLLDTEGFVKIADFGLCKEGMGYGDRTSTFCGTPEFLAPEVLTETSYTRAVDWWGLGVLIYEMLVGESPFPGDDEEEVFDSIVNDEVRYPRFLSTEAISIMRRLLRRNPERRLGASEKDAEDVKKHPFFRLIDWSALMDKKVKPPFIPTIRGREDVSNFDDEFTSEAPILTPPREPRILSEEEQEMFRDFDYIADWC

[12] = molecular target: Serine/threonine-protein kinase N2 (Homo sapiens) (UniProt Q16513); details: at 10 µM
[13] = molecular target: Tyrosine-protein kinase FRK (Homo sapiens) (UniProt P42685); details: at 1 µM
Chain of Tyrosine-protein kinase FRK (Homo sapiens) (P42685 whole entry): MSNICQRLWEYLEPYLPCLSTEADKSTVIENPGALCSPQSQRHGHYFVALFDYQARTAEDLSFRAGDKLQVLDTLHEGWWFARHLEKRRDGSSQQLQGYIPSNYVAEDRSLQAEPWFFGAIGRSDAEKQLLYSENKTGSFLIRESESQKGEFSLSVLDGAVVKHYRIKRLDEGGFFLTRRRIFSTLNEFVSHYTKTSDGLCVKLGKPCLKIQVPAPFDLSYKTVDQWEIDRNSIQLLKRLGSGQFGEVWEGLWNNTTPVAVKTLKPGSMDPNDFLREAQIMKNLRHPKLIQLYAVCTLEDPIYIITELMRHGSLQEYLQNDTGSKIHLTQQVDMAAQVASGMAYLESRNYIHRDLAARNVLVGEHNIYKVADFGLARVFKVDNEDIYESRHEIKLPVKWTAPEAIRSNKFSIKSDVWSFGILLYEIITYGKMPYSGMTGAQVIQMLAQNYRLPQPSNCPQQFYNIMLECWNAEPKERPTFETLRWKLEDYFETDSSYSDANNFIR

[14] = molecular target: Tyrosine-protein kinase FRK (Homo sapiens) (UniProt P42685); details: at 10 µM
[15] = molecular target: Protein kinase C eta type (Homo sapiens) (UniProt P24723); details: at 10 µM
Chain of Protein kinase C eta type (Homo sapiens) (P24723 whole entry): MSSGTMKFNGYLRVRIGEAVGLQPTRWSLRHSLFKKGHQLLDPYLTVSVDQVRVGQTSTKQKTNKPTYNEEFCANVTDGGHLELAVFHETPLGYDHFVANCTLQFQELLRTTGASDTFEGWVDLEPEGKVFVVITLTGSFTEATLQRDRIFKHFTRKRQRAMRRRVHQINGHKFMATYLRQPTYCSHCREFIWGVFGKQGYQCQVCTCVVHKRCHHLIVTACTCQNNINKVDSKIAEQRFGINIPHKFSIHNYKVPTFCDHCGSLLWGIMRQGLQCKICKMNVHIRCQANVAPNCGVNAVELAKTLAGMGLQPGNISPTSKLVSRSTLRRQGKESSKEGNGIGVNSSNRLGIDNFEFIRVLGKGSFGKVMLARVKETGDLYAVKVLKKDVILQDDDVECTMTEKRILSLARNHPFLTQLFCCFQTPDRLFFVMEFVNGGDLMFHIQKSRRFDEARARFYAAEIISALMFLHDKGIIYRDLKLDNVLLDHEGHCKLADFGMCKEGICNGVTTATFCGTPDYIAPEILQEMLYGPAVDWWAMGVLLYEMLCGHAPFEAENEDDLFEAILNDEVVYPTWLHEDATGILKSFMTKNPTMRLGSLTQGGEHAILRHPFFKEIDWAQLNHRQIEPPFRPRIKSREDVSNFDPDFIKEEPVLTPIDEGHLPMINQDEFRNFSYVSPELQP

[16] = molecular target: Protein kinase C theta type (Homo sapiens) (UniProt Q04759); details: at 10 µM
Chain of Protein kinase C theta type (Homo sapiens) (Q04759 whole entry, looked up): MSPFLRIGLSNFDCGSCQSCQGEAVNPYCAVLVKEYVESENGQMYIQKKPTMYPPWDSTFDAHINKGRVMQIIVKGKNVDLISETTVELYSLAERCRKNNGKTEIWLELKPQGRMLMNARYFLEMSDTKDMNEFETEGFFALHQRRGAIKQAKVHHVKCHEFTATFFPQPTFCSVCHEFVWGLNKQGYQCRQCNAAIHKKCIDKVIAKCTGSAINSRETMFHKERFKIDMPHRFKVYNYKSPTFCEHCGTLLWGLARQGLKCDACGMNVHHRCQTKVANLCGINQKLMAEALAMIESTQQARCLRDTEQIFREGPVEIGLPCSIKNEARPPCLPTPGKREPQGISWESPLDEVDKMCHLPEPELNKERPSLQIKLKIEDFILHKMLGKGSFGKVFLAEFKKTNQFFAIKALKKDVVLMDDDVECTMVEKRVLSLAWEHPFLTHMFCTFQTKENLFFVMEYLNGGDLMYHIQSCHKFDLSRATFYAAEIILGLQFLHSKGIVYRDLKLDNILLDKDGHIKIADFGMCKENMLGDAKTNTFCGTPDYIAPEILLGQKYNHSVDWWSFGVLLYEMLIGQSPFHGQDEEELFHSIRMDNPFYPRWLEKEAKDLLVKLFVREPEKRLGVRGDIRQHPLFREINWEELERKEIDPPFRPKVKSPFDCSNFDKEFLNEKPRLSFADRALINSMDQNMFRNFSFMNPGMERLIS

[17] = molecular target: T5, Protein kinase C iota type (Homo sapiens) (UniProt P41743); details: at 10 µM
T5 sequence (whole entry): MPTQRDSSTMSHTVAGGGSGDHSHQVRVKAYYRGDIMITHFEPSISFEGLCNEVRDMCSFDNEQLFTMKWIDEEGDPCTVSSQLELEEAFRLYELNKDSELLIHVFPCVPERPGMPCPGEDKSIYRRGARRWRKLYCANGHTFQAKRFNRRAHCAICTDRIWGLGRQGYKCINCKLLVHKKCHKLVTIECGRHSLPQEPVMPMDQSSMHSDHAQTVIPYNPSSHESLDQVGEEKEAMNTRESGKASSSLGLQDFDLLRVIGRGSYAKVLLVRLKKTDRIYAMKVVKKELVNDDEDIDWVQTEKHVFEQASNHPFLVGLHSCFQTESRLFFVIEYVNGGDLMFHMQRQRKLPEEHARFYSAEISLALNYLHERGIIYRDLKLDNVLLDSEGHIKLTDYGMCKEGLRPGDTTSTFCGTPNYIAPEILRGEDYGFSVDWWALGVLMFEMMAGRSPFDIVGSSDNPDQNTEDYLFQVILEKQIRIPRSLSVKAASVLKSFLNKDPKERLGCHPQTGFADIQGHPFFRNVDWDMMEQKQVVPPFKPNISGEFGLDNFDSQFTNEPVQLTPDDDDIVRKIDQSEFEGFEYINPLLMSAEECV

[18] = molecular target: Protein kinase C theta type (Homo sapiens) (UniProt Q04759); details: at 1 µM
[19] = molecular target: T5, Protein kinase C iota type (Homo sapiens); details: at 1 µM

Q: CC(C)(C)c1nc2c3ccc(F)cc3c3c(=O)[nH]ccc3c2[nH]1 was tested. Which residual activity [1] did it give?
A: 8%

Q: And the residual activity [2]?
A: 16%

Q: What about the residual activity [3] of the same compound?
A: 40%

Q: And the residual activity [4]?
A: 22%

Q: What about the residual activity [5] of the same compound?
A: 45%

Q: And the residual activity [6]?
A: 45%

Q: And the residual activity [7]?
A: 30%

Q: What about the residual activity [8] of the same compound?
A: 19%

Q: And the residual activity [9]?
A: 47%

Q: And the residual activity [10]?
A: 45%

Q: And the residual activity [11]?
A: 29%

Q: What about the residual activity [12] of the same compound?
A: 39%

Q: What about the residual activity [13] of the same compound?
A: 74%

Q: And the residual activity [14]?
A: 60%

Q: How did the residual activity [15] turn out when O=c1c(-c2ccc(F)cc2)c(-c2ccncc2)[nH]n1-c1ccc(Cl)cc1 was run?
A: 72%

Q: And the residual activity [16]?
A: 71%

Q: And the residual activity [17]?
A: 100%

Q: What about the residual activity [1] of the same compound?
A: 99%

Q: And the residual activity [2]?
A: 37%

Q: And the residual activity [4]?
A: 73%

Q: What about the residual activity [10] of the same compound?
A: 74%

Q: And the residual activity [14]?
A: 32%

Q: With CCOc1nc(NC(=O)Cc2cc(OC)ccc2OC)cc(N)c1C#N as the compound, how does the residual activity [2] read?
A: 54%

Q: What about the residual activity [12] of the same compound?
A: 82%

Q: And the residual activity [14]?
A: 74%

Q: How did the residual activity [2] turn out when Fc1ccc(-c2nc3n(c2-c2ccncc2)CCS3)cc1 was run?
A: 48%

Q: And the residual activity [4]?
A: 89%

Q: And the residual activity [13]?
A: 99%

Q: And the residual activity [14]?
A: 51%

Q: Which results are given for CCCCc1c(-c2ccc(OC)cc2)[nH]c2nccnc12?
A: residual activity [18]: 90%; residual activity [16]: 83%; residual activity [19]: 112% (inactive); residual activity [1]: 121%; residual activity [2]: 84%; residual activity [6]: 116%; residual activity [7]: 107%; residual activity [9]: 73%; residual activity [10]: 108%; residual activity [11]: 88%; residual activity [12]: 76%; residual activity [13]: 60%; residual activity [14]: 51%

Q: Which results are given for Nc1nc(Nc2ccc(S(N)(=O)=O)cc2)nn1C(=O)c1c(F)cccc1F?
A: residual activity [15]: 64%; residual activity [18]: 30%; residual activity [16]: 20%; residual activity [19]: 109% (inactive); residual activity [17]: 100%; residual activity [1]: 75%; residual activity [2]: 19%; residual activity [3]: 113%; residual activity [4]: 78%; residual activity [9]: 101%; residual activity [10]: 70%; residual activity [11]: 81%; residual activity [12]: 32%; residual activity [14]: 38%
